Test results reported in PubChem BioAssay (NCI).
About 83,000 compounds went through this panel and 20% of them were active in at least one assay; those are over-represented in the sample as a whole.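 The endpoint reported here, percent growth, reads 100 for growth as untreated, 0 for no net growth and -100 for all cells dead.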 Active and inactive are the calls of the source. How the source made its calls: active means growth percent below 10; inactive means the rest.

The compounds below were run on HL-60(TB) leukemia (assay: NCI-60 one-dose screen, 48 h (100 = growth as untreated, 0 = no growth, -100 = all killed)). Conditions: 10 µM unless noted.

With CO[C@H]1C[C@@H]2CC[C@@H](C)[C@@](O)(O2)C(=O)C(=O)N2CCCC[C@H]2C(=O)O[C@H]([C@H](C)C[C@@H]2CC[C@@H](OP(C)(C)=O)[C@H](OC)C2)CC(=O)[C@H](C)/C=C(\C)[C@@H](O)[C@@H](OC)C(=O)[C@H](C)C[C@H](C)\C=C/C=C/C=C/1C as the compound, how does the growth read?
The growth was 76.4% (inactive).

For CCN(CC)CCSCCCNc1c2ccc(Cl)cc2nc2ccc(OC)cc12, which growth is on record?
Its growth is -35.4% (active).

With Cc1cccc(N=Nc2cccc(C)c2)c1 as the compound, how does the growth read?
Its growth is 125% (inactive).

For COc1cc(-c2nn(-c3ccc(Br)cc3)cc2C(=O)O)ccc1O, which growth is on record?
The growth was 82.8% (inactive).

How did the growth turn out when COc1cc(/C(Cl)=C/C=C/C(=O)c2c(C)[n+]([O-])c3ccc(Cl)cc3[n+]2[O-])cc(OC)c1OC was run?
The growth was 11.9% (inactive).

Which growth does the source give for CC(=O)c1cc(Nc2cc(C)nc(N)n2)cc(C(C)=O)c1 here?
The growth was 96.1% (inactive).

C=C1C(=O)O[C@H]2[C@H]1CC/C(COC(=O)C(=O)c1cn(C)c3ccc(OC)cc13)=C\CC[C@@]1(C)O[C@@H]21 was tested. Which growth did it give?
The growth was -38.7% (active).

COc1ccc(Cl)cc1NC(N)=S was tested. Which growth did it give?
The growth was 101% (inactive).

How did the growth turn out when CN1Cc2c(cc(CN3CCCCC3)n2C)C(c2ccc(Br)cc2)C1 (stereo not given) was run?
The growth was 83.8% (inactive).

How did the growth turn out when C(=C1c2ccccc2-c2ccccc21)c1ccncc1 was run?
The growth was 9.03% (active).

CCCCC#Cc1c(I)n(C)c(=O)[nH]c1=O was tested. Which growth did it give?
Its growth is -10.8% (active).

Which growth does the source give for C(=N\Nc1nnn(Cc2ccccc2)n1)/c1ccccc1 here?
Its growth is 5.57% (active).

Which growth does the source give for CCCCCCCCCCCCC1CCC(=O)O1 (stereo not given) here?
The growth was 88.1% (inactive).

How did the growth turn out when CN(C)c1ccc(C(c2ccc(O)cc2)c2ccc(N(C)C)cc2)cc1 was run?
Its growth is 87.1% (inactive).

COc1cc(OC)c(/C=C/C(=O)c2ccc(Nc3ncnc4ccccc34)cc2)c(OC)c1 was tested. Which growth did it give?
The growth was 2.85% (active).

For CC1(C)Oc2cc3oc(=O)ccc3cc2C[C@@H]1OCCOS(=O)(=O)c1ccc(C#N)cc1, which growth is on record?
The growth was 100% (inactive).

How did the growth turn out when C=C1C(=O)O[C@H]2[C@H]1CC/C(COC(=O)NCc1nc3ccccc3[nH]1)=C\CC[C@@]1(C)O[C@@H]21 was run?
The growth was 17% (inactive).

Which growth does the source give for CN(C)C1CCN(C(=O)c2ccc(NC(=O)Nc3ccc(-c4nc(N5CCOCC5)c5cccn5n4)cc3)cc2)CC1 here?
Its growth is 4.58% (active).

C#CCN1C(=O)c2ccccc2N(CC#C)C12CCN(Cc1cn(CC(=O)Nc3ccccc3C(N)=O)nn1)CC2 was tested. Which growth did it give?
The growth was 86.6% (inactive).

c1ccc(-c2nc(Nc3nccnn3)c3ccccc3n2)cc1 was tested. Which growth did it give?
Its growth is 99.4% (inactive).

For CCCCSc1cc(C)nc(N)n1, which growth is on record?
Its growth is 96.6% (inactive).

With CC(=O)[C@@H]1CC[C@]2(COS(=O)(=O)c3ccc(C)cc3)CC[C@]3(C)[C@H](CC[C@@H]4[C@@]5(C)CCCNC(C)(C)[C@@H]5CC[C@]43C)[C@@H]12 as the compound, how does the growth read?
The growth was 28.1% (inactive).

How did the growth turn out when Cc1nc(N)nc(N[C@@H](C)c2nc3cccc(NCc4ccc(C(=O)NO)cc4)c3c(=O)n2-c2ccccc2)n1 was run?
Its growth is 43.1% (inactive).

Cc1ccc2nc3c(cc2c1)CSc1nnc(-c2ccc[nH]c2=S)n1N3 was tested. Which growth did it give?
The growth was 102% (inactive).

With FC(F)(F)c1ccccc1-c1cn2c(ccc3ccccc32)n1 as the compound, how does the growth read?
Its growth is 48.1% (inactive).

Which growth does the source give for Oc1cccc(CNC2CCCCC2)c1 here?
The growth was 107% (inactive).

For COc1ccc(C(=O)c2cc3c(N)c(C(=O)Nc4cccc(Br)c4C)sc3nc2C)cc1, which growth is on record?
Its growth is -58.7% (active).

Which growth does the source give for COc1cc(/C=C/C(=O)c2cccc(-n3cc(-c4cc(OC)c(OC)c(OC)c4)[nH]c3=O)c2)cc(OC)c1OC here?
Its growth is -18.5% (active).

For COc1cnc2c(c1)C(=O)c1c-2n(CCCNC2=NCCS2)c(=O)c2cc(Cl)ccc12, which growth is on record?
Its growth is -63.8% (active).

How did the growth turn out when O=Cc1ccc2nc(C(Cl)(Cl)Cl)ccc2c1 was run?
Its growth is 104% (inactive).

With CCCCCCCC/C=C\CCCCCCCCOc1cccc(CC(=O)NCC[N+]2(C)CCCC2)c1 as the compound, how does the growth read?
Its growth is 49.3% (inactive).

How did the growth turn out when COc1c(C2CC(=O)Nc3c2c(C)nn3-c2nc3ccccc3[nH]2)cc2c(c1OC)OCO2 (stereo not given) was run?
Its growth is 20.7% (inactive).

With COc1ccc2c(c1)[nH]c(=O)c1c3cccc(F)c3cn21 as the compound, how does the growth read?
Its growth is 11.2% (inactive).

With N#Cc1c(-c2ccccc2)cc(-c2ccccc2)n(CCCC(=O)NO)c1=O as the compound, how does the growth read?
The growth was 10.2% (inactive).

Which growth does the source give for N#Cc1c(N2CCOCC2)nc2sc3cc(Cl)ccc3n2c1=N here?
The growth was 107% (inactive).

How did the growth turn out when COc1cc2cc3c(nc2cc1OC)CCN3Cc1ccc(NC(=O)Nc2ccc(F)cc2F)cc1 was run?
The growth was 80.5% (inactive).

How did the growth turn out when O=C1/C(=C/c2ccccc2F)CNC/C1=C\c1ccccc1F was run?
The growth was -42.9% (active).

Cc1cn(-c2cc(NC(=O)c3cncc(C#Cc4c(N)ncc5ccc(F)cc45)c3)cc(C(F)(F)F)c2)cn1 was tested. Which growth did it give?
The growth was 9.54% (active).

Which growth does the source give for COc1ccc(C2CC(n3nnnc3-c3ccccc3)=NN2)cc1 (stereo not given) here?
The growth was 4.11% (active).

COc1c(O[C@@H]2OC(CO)[C@H](O)[C@H](O)C2O)cc2oc3cc(O)c(CC=C(C)C)c(O)c3c(=O)c2c1CC=C(C)C (stereo not given in full) was tested. Which growth did it give?
Its growth is 94.4% (inactive).
